# Test results reported in ChEMBL document CHEMBL1201862, “PubChem BioAssay data set” (2004).
# Out of some 57,000 sequences screened, about 4,200 (7.4%) were called active. Cut-off read from the data, not from the text of the source: active = GI50 up to about 1.1 µM and inactive = higher. A selection follows. Entries with a potency or affinity are not part of this list.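 48-hour exposure; five concentrations; linearly interpolated endpoints. GI50 marks 50% less growth.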
# Test system: UACC-62
# Experiment: NCI tumour cell line growth inhibition, 48 h
row,Substance,GI50 [µM]
1,"[Bis(aminomethyl)tetramethylenesilane]dichloropaltinum(II), CHEMBL2146205",16
2,"[Bis(aminomethyl)ethylmethylsilane]tetrachloroplatinum(IV), CHEMBL2146192",2.39
3,"CISPLATIN, CHEMBL11359",1.18
4,"[Bis(aminomethyl)dimethylsilane]tetrachloroplatinum(IV), CHEMBL2146190",4.57
5,"[Bis(aminomethyl)diethylsilane]tetrachloroplatinum(IV), CHEMBL2146203",3.93
6,"[Bis(aminomethyl)pentamethylenesilane]tetrachloropaltinum(IV), CHEMBL2146204",0.935
7,"cis-Bis[[(trimethylsilyl)methyl]amino]tetrachloroplatinum(IV), CHEMBL2146191",5.21
8,"[Bis(aminomethyl)pentamethylenesilane]dichloropaltinum(II), CHEMBL2146202",2.72
9,"[Bis(aminomethyl)dimethylsilane]dichloroplatinum (II), CHEMBL2146201",15.3
10,"mu-(1,7-nanodiamine-N,N')bis-(cis-aminedichloroplatimum (II)), CHEMBL2146215",3.44
11,"[Bis(aminomethyl)tetramethylenesilane]tetrachloropaltinum(IV), CHEMBL2146189",3.87
